Laboratory results published in PubChem BioAssay.
Calls of active or inactive are those of the source.

Key:
[1] = system: Human papillomavirus type 1a protein E7 (residues 44-93); test: small molecules binding HPV E7 44-93 – biochemical, small-molecule microarray, residues 44-93, 635 nm fluorescence, primary screen (AID 1108); conditions: fluorescence 635 nm, higher = more signal;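 note: E7 fragment applied at 1 µg/mL in TBST for 1 h at 4 C; score combines spot fluorescence with its signal to noise ratio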
[2] = hepatitis C replication reporter changes, two-sided – Huh7 cells, luciferase reporter, HCV replication inhibitor project, primary screen (AID 1109); conditions: Huh7 HCV replicon luciferase reporter, 48 h; higher = more signal;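 note: huh7 hepatoma cells harbouring a luciferase neomycin HCV replicon reporter; luciferase luminescence as measure of HCV replicon replication; test concentration not given here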
[3] = target: Left-right determination factor 2 (Homo sapiens) (UniProt O00292); test: small molecules binding LEFTY2 protein – biochemical, small-molecule microarray, 635 nm fluorescence scan, primary screen (AID 1110); conditions: higher = more signal
[4] = target: Calmodulin-1 (Homo sapiens) (UniProt P0DP23); test: small molecules binding calmodulin-1 with EGTA – biochemical, small-molecule microarray, Cy5-labelled CALM1, profiling panel (AID 1111); conditions: Cy5-CALM1 binding fluorescence, higher = more signal;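 note: labelled calmodulin applied in Tris saline Tween buffer holding calcium plus EGTA and DTT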
[5] = target: Calmodulin-1 (Homo sapiens) (UniProt P0DP23); test: small molecules binding Ca-loaded calmodulin-1 – biochemical, small-molecule microarray, Cy5-labelled CALM1, plus calcium, artefact control for SMM control-protein annotation, profiling panel (AID 1112); conditions: Cy5-CALM1 binding fluorescence, higher = more signal;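 note: score merges spot fluorescence with signal to noise from triplicate slides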
[6] = probe aWnt5a binding to arrayed compounds – biochemical, biotinylated probe, 635/667 nm fluorescence, primary screen (AID 1113); conditions: small-molecule microarray, higher = more signal;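 note: score merges 667 nm fluorescence intensity with signal-to-noise per printed feature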
[7] = probe aShh binding to arrayed compounds – biochemical, biotinylated probe, 635/667 nm fluorescence, primary screen (AID 1114); conditions: small-molecule microarray, higher = more signal;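 note: probe is biotin-labelled aShh protein from a stem cell growth factor screen; measures binding of labelled protein to compounds printed on the slide; score merges feature fluorescence at 667 nm with signal-to-noise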
[8] = probe aNog binding to arrayed compounds – biochemical, biotinylated probe, 635/667 nm fluorescence, primary screen (AID 1115); conditions: small-molecule microarray, higher = more signal;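 note: probe is biotinylated aNog protein used at 0.15 µg/mL for 1 h at 4 C; z-score combines 667 nm fluorescence of each spot with its signal to noise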
[9] = target: Torsin-1A-interacting protein 1 (Homo sapiens) (UniProt Q5JTV8); test: compound microarray binding of lysate hLAP1 – cell lysate, small-molecule microarray, COS7 lysate, 635/667 nm fluorescence, primary screen (AID 1116); conditions: 635 nm fluorescence, higher = more signal
[10] = target: Alpha-bungarotoxin (Bungarus multicinctus) (UniProt P60615); test: compounds binding labelled alpha-BTX control protein – biochemical, small-molecule microarray, Alexa647 label, 635/667 nm fluorescence, artefact control for SMM control protein annotation, profiling panel (AID 1117); conditions: alpha-BTX-A647 binding fluorescence, higher = more signal
[11] = target: Albumin (Bos taurus) (UniProt P02769); test: compounds binding labelled BSA control protein – biochemical, small-molecule microarray, Alexa647 label, 635/667 nm fluorescence, artefact control for SMM control protein annotation, profiling panel (AID 1118); conditions: BSA-A647 binding, fluorescence 635 nm, higher = more signal;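 note: score merges 667 nm emission intensity and signal-to-noise per printed compound spot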
[12] = probe aXIP binding to arrayed compounds – biochemical, NeuroSMM set, 635/667 nm fluorescence, primary screen (AID 1119); conditions: small-molecule microarray, higher = more signal, called active from +8 up or from −8 down;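 note: probe is the protein aXip251-270 applied at 1 µg/mL to compound-printed slides; binding of probe to printed compounds measured as 667 nm fluorescence plus signal to noise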
[13] = probe aNOTCH3 binding on compound microarray – biochemical, small-molecule microarray, 635/667 nm fluorescence, primary screen (AID 1120); conditions: higher = more signal;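 note: probe is a biotin-tagged antibody raised against NOTCH3 rather than NOTCH3 protein; score merges spot fluorescence near 667 nm with spot signal to noise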
[14] = probe aNOTCH2 binding on compound microarray – biochemical, small-molecule microarray, 635/667 nm fluorescence, primary screen (AID 1121); conditions: higher = more signal;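 note: score merges feature fluorescence read at 667 nm with its signal to noise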
[15] = target: Carbonic anhydrase 2 (Homo sapiens) (UniProt P00918); test: compounds binding carbonic anhydrase 2 – biochemical, small-molecule microarray, Alexa647-labelled CAII, profiling panel (AID 1122); conditions: CAII-A647 binding fluorescence, higher = more signal
[16] = COS7 lysate on small-molecule microarray, probe aHis, 635 nm (AID 1123); conditions: COS7 cell lysate, fluorescence, higher = more signal;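 note: z-score combines 667nm fluorescence intensity with signal-to-noise per printed compound spot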
[17] = probe aLAP1 signal on lysate-treated microarray – cell lysate, small-molecule microarray, COS7 lysate, primary screen (AID 1124); conditions: probe aLAP1, fluorescence, higher = more signal;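 note: lysate comes from COS7 cells expressing LAP1 and is applied at 0.3 µg/mL; score merges spot fluorescence near 667 nm with signal-to-noise over triplicate slides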
[18] = system: Sam68 (KHDRBS1); test: compounds binding KHDRBS1 protein – biochemical, small-molecule microarray, 635 nm fluorescence, primary screen (AID 1125); conditions: higher = more signal;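 note: score merges 667 nm channel intensity with signal to noise over triplicate slides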
[19] = system: Chordin-like protein 2 (CHRDL2); test: compounds binding chordin-like 2 – biochemical, small-molecule microarray, 635 nm fluorescence, primary screen (AID 1126); conditions: fluorescence 635 nm, higher = more signal;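 note: printed compound slides probed with Chrdl2 protein at 4 µg/mL for 1 h at 4 C; score merges 667 nm emission intensity with signal to noise over three replicate slides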
[20] = target: Concanavalin-A (Canavalia ensiformis) (UniProt P02866); test: compounds binding concanavalin A lectin – biochemical, small-molecule microarray, Alexa647 label, 635 nm, artefact control for SMM control protein annotation, primary screen (AID 1127); conditions: ConA-A647 binding fluorescence, higher = more signal;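 note: z combines 667 nm emission intensity with signal-to-noise across three replicate slides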
Sequence of Concanavalin-A (Canavalia ensiformis) (P02866 whole entry, looked up): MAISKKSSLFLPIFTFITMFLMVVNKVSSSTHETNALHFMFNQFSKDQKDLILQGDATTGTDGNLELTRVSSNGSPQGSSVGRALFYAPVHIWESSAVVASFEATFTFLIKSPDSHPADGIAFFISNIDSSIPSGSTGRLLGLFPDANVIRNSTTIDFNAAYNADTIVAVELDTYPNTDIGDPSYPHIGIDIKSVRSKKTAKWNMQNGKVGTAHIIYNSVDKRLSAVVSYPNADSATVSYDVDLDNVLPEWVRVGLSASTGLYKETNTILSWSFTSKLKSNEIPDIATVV

Sequence of Alpha-bungarotoxin (Bungarus multicinctus) (P60615 whole entry, looked up): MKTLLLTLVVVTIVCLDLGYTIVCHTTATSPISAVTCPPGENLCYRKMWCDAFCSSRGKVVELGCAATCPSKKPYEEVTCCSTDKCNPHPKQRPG
Sequence of Albumin (Bos taurus) (P02769 whole entry, looked up): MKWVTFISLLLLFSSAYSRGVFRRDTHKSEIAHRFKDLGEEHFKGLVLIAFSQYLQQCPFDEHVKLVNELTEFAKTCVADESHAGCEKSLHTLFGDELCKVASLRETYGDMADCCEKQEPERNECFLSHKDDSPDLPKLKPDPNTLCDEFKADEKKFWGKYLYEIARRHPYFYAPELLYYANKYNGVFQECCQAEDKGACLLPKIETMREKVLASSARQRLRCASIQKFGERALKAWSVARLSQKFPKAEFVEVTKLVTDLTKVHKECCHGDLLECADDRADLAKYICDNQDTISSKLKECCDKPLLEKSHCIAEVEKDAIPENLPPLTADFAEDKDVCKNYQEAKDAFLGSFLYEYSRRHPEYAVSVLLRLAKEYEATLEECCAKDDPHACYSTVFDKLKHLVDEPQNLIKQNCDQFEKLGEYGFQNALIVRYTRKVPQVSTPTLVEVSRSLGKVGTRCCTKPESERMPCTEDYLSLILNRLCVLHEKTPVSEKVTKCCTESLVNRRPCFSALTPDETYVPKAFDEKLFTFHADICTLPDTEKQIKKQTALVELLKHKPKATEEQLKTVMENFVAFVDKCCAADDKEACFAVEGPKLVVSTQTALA
Sequence of Left-right determination factor 2 (Homo sapiens) (O00292 whole entry, looked up): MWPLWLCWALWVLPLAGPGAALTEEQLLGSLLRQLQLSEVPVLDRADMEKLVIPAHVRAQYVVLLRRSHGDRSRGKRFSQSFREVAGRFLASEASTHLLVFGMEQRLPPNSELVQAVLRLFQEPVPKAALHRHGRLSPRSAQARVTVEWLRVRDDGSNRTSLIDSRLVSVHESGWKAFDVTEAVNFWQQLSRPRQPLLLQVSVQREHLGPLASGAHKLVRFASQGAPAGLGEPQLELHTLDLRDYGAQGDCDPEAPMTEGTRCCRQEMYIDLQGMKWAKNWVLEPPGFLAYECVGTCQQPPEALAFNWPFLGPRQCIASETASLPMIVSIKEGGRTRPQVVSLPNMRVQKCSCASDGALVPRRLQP
Sequence of Torsin-1A-interacting protein 1 (Homo sapiens) (Q5JTV8 whole entry, looked up): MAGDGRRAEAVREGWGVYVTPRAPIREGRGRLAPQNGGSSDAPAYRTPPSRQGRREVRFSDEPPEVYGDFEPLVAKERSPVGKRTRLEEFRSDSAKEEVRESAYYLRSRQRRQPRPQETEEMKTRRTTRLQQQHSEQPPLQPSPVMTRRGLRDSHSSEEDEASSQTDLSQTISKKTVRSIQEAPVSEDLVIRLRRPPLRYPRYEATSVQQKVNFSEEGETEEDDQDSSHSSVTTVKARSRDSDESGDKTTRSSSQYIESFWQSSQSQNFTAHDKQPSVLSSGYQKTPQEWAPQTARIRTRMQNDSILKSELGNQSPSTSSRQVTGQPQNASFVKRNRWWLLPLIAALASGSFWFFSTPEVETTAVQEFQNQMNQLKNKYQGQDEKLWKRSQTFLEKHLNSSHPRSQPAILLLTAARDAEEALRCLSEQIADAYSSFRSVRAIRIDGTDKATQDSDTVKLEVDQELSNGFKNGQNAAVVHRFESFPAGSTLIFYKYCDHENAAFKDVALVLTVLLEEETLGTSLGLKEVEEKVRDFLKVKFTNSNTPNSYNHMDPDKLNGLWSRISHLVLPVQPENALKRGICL

Structure (SMILES) | composite z-score [1] | z-score [2] | composite z-score [3] | composite z-score [4] | composite z-score [5] | composite z-score [6] | composite z-score [7] | composite z-score [8] | composite z-score [9] | composite z-score [10] | composite z-score [11] | composite Z-score [12] | composite z-score [13] | composite z-score [14] | composite z-score [15] | composite z-score [16] | composite z-score [17] | composite z-score [18] | composite z-score [19] | composite z-score [20]
O=C1[C@H]2[C@H]3[C@H](O)[C@H](O)CC(=NO[C@@H]4O[C@H](CO)[C@@H](O)[C@H](O)[C@H]4O)[C@H]3CC[C@H]2C(=O)N1Cc1ccc2c(c1)OCO2 | 1.44 | -0.594 | -0.515 | -0.603 | -0.329 | -0.115 | -0.397 | 0.0327 | 0.441 | 1.02 | 0.861 | -0.161 (inactive) | -0.0984 | -0.106 | 0.173 | 1.42 | 0.0185 | 0.89 | -0.575 | 0.619
CN(C)CCCNC(=O)[C@@H]1c2ccccc2C(=O)N(Cc2ccccc2)[C@H]1c1ccc(CO)cc1 | -0.176 | -1.24 | 0.186 | -0.177 | -0.981 | -0.0527 | -0.281 | 0.366 | -0.668 | -0.261 | -0.688 | 0.799 (inactive) | -0.0971 | -0.205 | 0.196 | 0.662 | 1.37 | -0.0257 | -0.623 | -0.312
O=C(NN=C1C[C@@H](O)[C@@H](O)[C@@H]2[C@@H]3C(=O)N(c4cccc(Oc5ccccc5)c4)C(=O)[C@@H]3CC[C@H]12)OCc1ccccc1 | -0.142 | -0.597 | 0.0075 | 0.0088 | -0.312 | -0.0664 | 0.3 | 0.116 | -0.0681 | 1.05 | 0.724 | -0.558 (inactive) | -0.0204 | -0.204 | -0.0039 | 1.82 | 0.122 | -0.406 | 0.0071 | 0.186
CC(C)[C@H](NC(=O)OC(C)(C)C)[C@@H](O)CC(=O)OC(C)(C)C | -2.46 | -0.59 | -0.428 | -0.32 | -0.275 | -0.0977 | -0.147 | -0.241 | -0.68 | -0.232 | -0.493 | 0.0831 (inactive) | -0.235 | -0.144 | -0.602 | -0.361 | -0.202 | -1.73 | -0.646 | -0.744
O=C1O[C@@H](c2ccccc2)[C@@H](c2ccccc2)N2[C@@H](c3ccccc3OCCO)[C@]3(C(=O)Nc4ccc(C#CCCO)cc43)[C@@H](C(=O)O)[C@H]12 | 1.42 | -1.99 | -0.28 | 1.04 | 0.734 | 0.385 | 0.633 | 1.32 | 1.17 | 2.53 | 0.682 | 0.215 (inactive) | 1.14 | 0.473 | 0.58 | 1.51 | 0.133 | 1.2 | 0.553 | 1.15
CC(C)=NOCc1cccc(-c2cc(-c3ccccc3)no2)c1 | 0.332 | -0.149 | 0.71 | 0.0463 | -0.823 | -0.0874 | 0.0952 | -0.161 | 0.237 | 0.553 | -0.0583 | 0.123 (inactive) | 0.062 | -0.203 | 0.257 | 0.686 | 0.0499 | 1 | 0.564 | 1.02
C=CCOC(=O)[C@H]1[C@@H]2C(=O)O[C@@H](c3ccccc3)[C@@H](c3ccccc3)N2[C@@H](c2ccc(OCCOC(=O)[C@H]3C[C@H]4C(=O)N5CCC[C@H]5C(=O)N4[C@H]3c3cccc(OCCO)c3)cc2)[C@]12C(=O)Nc1ccc(I)cc12 | 1.43 | -0.38 | 1.29 | 2 | 0.977 | 0.995 | 1.97 | 2.7 | 3.33 | 1.69 | 0.898 | 1.9 (inactive) | 1.36 | 0.554 | 0.879 | 3.06 | 1.25 | 1.29 | 1.24 | 1.23
C=COC[C@H]1CN2[C@@H](CC[C@@H](C)[C@@H]2c2ccc(Br)cc2)C(=O)O1 | 0.864 | 0.924 | 0.792 | 0.537 | -0.092 | -0.176 | -0.304 | -0.0286 | -0.415 | 0.166 | 0.496 | -0.0224 (inactive) | 0.0999 | 0.0877 | 0.459 | 0.807 | 0.446 | 1.33 | 0.664 | 1.03
COC(=O)[C@H]1COC(c2ccc(OCCCO)cc2)=N1 | -1.8 | 0.592 | -0.365 | -0.545 | 0.662 | 0.0108 | -0.276 | 0.221 | 1.94 | -0.373 | 0.543 | 0.0182 (inactive) | -0.16 | -0.0942 | 0.523 | 2.38 | 0.984 | -1.08 | -0.0157 | -0.588
C[C@@H]1C=CCC(=O)OC[C@H](C)C(=O)OC[C@H]2O[C@H]1C=C[C@H]2O | 0.0717 | -2.33 | 0.71 | -0.239 | -1.16 | -0.228 | -0.0793 | -0.278 | -0.0644 | -0.108 | 0.411 | -0.18 (inactive) | 0.2 | -0.0795 | 0.116 | 0.544 | 0.0137 | 0.0768 | 0.458 | 0.227
CCc1cc2c(nc1CC)CCN(CCC(C)=NOC[C@@H](O)COCc1ccco1)C2 | -1.51 | -1.59 | 1.48 | -0.729 | -1.77 | 0.0663 | 0.547 | -0.0965 | 1.11 | 0.64 | -0.576 | -0.206 (inactive) | 1.03 | 0.31 | 0.193 | -0.988 | 0.377 | 0.226 | 1.57 | 0.212
